Test results as given in PubChem BioAssay (EPA / NIEHS).
Calls of active or inactive are those of the source. The calls were made as follows: active = hit-call score of the fitted dose curve at least 0.9, where 1 is the maximum; inactive = score below 0.9.

Tests used:
[1] = ATG_CRE_CIS: Attagene CIS-FACTORIAL HepG2 Assay for human cAMP Responsive Element (CRE) binding protein 3 (AID 2282926); settings: HepG2 CRE cis-reporter, Attagene multiplexed mRNA; actives raise or lower the signal
In short: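 Induced reporter mRNA from a CRE cis element, measured in HepG2 among many multiplexed units at 24 h. Detection used RT-PCR plus capillary electrophoresis of fluorescent fragments; DMSO served as negative control.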

[2] = target: CCAAT/enhancer-binding protein beta (Homo sapiens) (UniProt P17676); assay: ATG_C_EBP_CIS: Attagene CIS-FACTORIAL HepG2 Assay for human CCAAT/Enhancer Binding Protein (C/EBP) beta (AID 2282927); settings: HepG2 Attagene cis-factorial transcription factor reporter; actives raise or lower the signal
CCAAT/enhancer-binding protein beta (Homo sapiens), sequence (P17676 whole entry, looked up, the tested form may be a part): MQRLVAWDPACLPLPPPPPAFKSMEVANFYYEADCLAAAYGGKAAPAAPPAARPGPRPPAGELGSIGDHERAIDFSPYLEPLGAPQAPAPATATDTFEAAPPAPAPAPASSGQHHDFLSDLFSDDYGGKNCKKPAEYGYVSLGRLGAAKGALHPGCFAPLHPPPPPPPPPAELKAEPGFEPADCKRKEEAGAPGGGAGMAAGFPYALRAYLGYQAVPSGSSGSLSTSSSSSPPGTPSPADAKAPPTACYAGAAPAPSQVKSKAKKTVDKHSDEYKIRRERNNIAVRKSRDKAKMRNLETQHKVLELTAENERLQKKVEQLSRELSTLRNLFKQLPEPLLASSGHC
In short: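 Chemical-treated HepG2 cells (24 h) bearing cis-regulated reporter constructs were processed for total RNA, then reverse transcription, PCR amplification, fluorescent primer extension and fragment analysis; gain- and loss-of-signal were fitted against DMSO.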

[3] = ATG_CMV_CIS: Attagene CIS-FACTORIAL HepG2 Assay for human CMV (Internal Marker) (AID 2282928); settings: HepG2 CMV promoter reporter, transcription factor profiling; actives raise or lower the signal;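 also: endpoint acts as a background internal control marker rather than a target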
In short: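 24 h chemical treatment, HepG2 with transient multi-reporter transfection; RNA → oligo(dT) RT → PCR → 6-FAM extension → HpaI digest → CE fluorescence. Bidirectional fit, DMSO negative control.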

[4] = target: Aryl hydrocarbon receptor (Homo sapiens) (UniProt P35869); assay: ATG_Ahr_CIS: Attagene CIS-FACTORIAL HepG2 Assay for human Aryl Hydrocarbon Receptor (Ahr) (AID 2282930); settings: HepG2 AhR cis-factorial reporter transcription; actives raise or lower the signal
Aryl hydrocarbon receptor (Homo sapiens), sequence (P35869 whole entry, looked up): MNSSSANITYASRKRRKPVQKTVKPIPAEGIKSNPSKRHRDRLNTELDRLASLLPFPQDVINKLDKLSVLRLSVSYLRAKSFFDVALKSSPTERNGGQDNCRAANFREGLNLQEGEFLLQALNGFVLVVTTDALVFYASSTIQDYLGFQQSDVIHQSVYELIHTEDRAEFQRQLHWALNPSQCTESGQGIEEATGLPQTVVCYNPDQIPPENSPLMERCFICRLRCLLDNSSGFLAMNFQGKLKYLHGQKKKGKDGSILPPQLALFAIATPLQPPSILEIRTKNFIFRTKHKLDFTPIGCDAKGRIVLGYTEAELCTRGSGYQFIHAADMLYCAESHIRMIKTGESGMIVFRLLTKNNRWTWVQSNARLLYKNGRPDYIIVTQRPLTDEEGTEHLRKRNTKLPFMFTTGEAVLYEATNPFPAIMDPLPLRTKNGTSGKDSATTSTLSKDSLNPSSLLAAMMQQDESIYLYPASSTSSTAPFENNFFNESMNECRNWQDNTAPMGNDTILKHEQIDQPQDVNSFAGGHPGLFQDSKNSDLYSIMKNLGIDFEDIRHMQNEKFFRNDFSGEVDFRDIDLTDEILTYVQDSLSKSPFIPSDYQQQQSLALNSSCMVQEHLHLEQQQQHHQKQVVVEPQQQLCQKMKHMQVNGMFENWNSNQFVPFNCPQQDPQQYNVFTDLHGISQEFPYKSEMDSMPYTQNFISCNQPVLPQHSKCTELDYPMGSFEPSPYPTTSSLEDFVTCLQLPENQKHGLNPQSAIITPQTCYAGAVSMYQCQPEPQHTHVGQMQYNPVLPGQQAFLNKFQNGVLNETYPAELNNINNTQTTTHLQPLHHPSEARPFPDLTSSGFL
In short: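 Following 24 h of chemical dosing, transfected HepG2 liver cells with cis-driven reporter units were lysed for RNA; reporter mRNA was quantified via RT-PCR and capillary electrophoresis, and responses fitted bidirectionally from DMSO.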

[5] = ATG_AP_1_CIS: Attagene CIS-FACTORIAL HepG2 Assay for human Activator Protein 1 (AP-1) (AID 2282931); settings: HepG2 Attagene cis-factorial AP-1 reporter mRNA; actives raise or lower the signal
In short: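 HepG2 cells transiently transfected with cis-element-driven multiplex reporter units; 24 h compound exposure. Reporter mRNA quantified by RT-PCR, FAM-labelled fragments resolved by capillary electrophoresis; bidirectional fit versus DMSO baseline.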

[6] = ATG_AP_2_CIS: Attagene CIS-FACTORIAL HepG2 Assay for human Activator Protein 2 (AP-2) (AID 2282932); settings: HepG2 AP-2 cis-reporter, Attagene transcription factor profiling; actives raise or lower the signal
In short: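 Assay in transfected HepG2 with promoter-regulated reporters, 24 h incubation after dosing. Signal is reporter mRNA fluorescence (RT-PCR, capillary electrophoresis), analysed for both increases and decreases relative to DMSO controls.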

[7] = ATG_BRE_CIS: Attagene CIS-FACTORIAL HepG2 Assay for human Bone Morphogenetic Protein (BMP) Response Element (BRE) (AID 2282933); settings: HepG2 BMP response element reporter, Attagene transcription factor profiling; actives raise or lower the signal
In short: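 HepG2 cells transiently transfected with CIS reporter units (endogenous TF activity, BMP response element), dosed 24 h. Reporter mRNA quantified by RT-PCR, fluorescent labelling and capillary electrophoresis; bidirectional fit vs DMSO baseline.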

[8] = target: Retinoic acid receptor alpha (Homo sapiens) (UniProt P10276); assay: ATG_DR5_RAR_CIS: Attagene CIS-FACTORIAL HepG2 Assay for human Retinoic Acid Receptor Alpha (RARE), DR5 submotif (AID 2282934); settings: HepG2 Attagene cis-factorial RARE DR5 reporter, mRNA; actives raise or lower the signal;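 as to AC50: reporter responds to endogenous RAR alpha beta and gamma in HepG2 not RARA alone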
Retinoic acid receptor alpha (Homo sapiens), sequence (P10276 whole entry, looked up): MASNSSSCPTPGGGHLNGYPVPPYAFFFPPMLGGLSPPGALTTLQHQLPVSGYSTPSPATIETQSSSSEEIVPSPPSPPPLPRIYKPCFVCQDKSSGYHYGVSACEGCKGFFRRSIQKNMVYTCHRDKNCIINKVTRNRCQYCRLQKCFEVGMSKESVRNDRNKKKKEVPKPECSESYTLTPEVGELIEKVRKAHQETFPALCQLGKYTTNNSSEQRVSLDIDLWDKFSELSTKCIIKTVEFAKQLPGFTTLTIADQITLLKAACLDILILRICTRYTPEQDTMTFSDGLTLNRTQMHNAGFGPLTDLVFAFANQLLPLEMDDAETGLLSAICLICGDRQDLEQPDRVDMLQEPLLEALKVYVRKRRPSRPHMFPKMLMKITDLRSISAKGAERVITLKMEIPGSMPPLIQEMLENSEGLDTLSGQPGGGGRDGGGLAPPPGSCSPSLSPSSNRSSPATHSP
In short: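 Transfected HepG2 reporter cells are exposed to chemicals for 24 h. Then RNA is extracted and the DR5 element reporter transcript is measured by RT-PCR and capillary electrophoresis, with bidirectional curve fitting relative to DMSO.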

[9] = ATG_E_Box_CIS: Attagene CIS-FACTORIAL HepG2 Assay for human Enhancer Box (E-box) (AID 2282936); settings: HepG2 E-box cis-reporter transcription, actives raise or lower the signal
In short: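 Measured 24 h post-dosing in HepG2 cells transfected with multiple cis-regulated reporter units, signal being reporter mRNA induction detected by fluorescent RT-PCR with capillary electrophoresis; gain or loss fitted against DMSO.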

[10] = ATG_EGR_CIS: Attagene CIS-FACTORIAL HepG2 Assay for human Early Growth Response 1 (EGR1) (AID 2282938); settings: HepG2 Attagene CIS-FACTORIAL EGR reporter mRNA; actives raise or lower the signal
In short: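 HepG2 cells transiently transfected with cis-promoter-driven multiplexed reporter transcription units; reporter mRNA measured 24 h after compound dosing by RT-PCR, 6-FAM primer extension, HpaI digestion and capillary electrophoresis. Bidirectional fit versus DMSO baseline.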

[11] = ATG_M_19_CIS: Attagene CIS-FACTORIAL HepG2 Assay for M19 Transcription Factor (Internal Marker) (AID 2282939); settings: HepG2 Attagene CIS-FACTORIAL M19 internal marker reporter; actives raise or lower the signal
In short: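 HepG2 cells transiently transfected with cis-regulated multiplexed reporter units, dosed 24 h. Reporter mRNA quantified by RT-PCR and capillary electrophoresis; internal background marker fitted bidirectionally versus DMSO.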

[12] = ATG_Ets_CIS: Attagene CIS-FACTORIAL HepG2 Assay for human Erythroblast Transformation Specific (ETS) (AID 2282941); settings: HepG2 ETS cis-reporter transcription, actives raise or lower the signal
In short: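 Cis-regulated reporter mRNA induction in HepG2 (transient transfection), 24 h exposure, RT-PCR plus capillary electrophoresis detection; DMSO serves as negative control and baseline.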

[13] = target: Hepatocyte nuclear factor 3-beta (Homo sapiens) (UniProt Q9Y261); assay: ATG_FoxA2_CIS: Attagene CIS-FACTORIAL HepG2 Assay for human Forkhead box A2 (FOXA2) (AID 2282942); settings: HepG2 cis-reporter transcription factor activity, 24 h; actives raise or lower the signal
Hepatocyte nuclear factor 3-beta (Homo sapiens), sequence (Q9Y261 whole entry, looked up): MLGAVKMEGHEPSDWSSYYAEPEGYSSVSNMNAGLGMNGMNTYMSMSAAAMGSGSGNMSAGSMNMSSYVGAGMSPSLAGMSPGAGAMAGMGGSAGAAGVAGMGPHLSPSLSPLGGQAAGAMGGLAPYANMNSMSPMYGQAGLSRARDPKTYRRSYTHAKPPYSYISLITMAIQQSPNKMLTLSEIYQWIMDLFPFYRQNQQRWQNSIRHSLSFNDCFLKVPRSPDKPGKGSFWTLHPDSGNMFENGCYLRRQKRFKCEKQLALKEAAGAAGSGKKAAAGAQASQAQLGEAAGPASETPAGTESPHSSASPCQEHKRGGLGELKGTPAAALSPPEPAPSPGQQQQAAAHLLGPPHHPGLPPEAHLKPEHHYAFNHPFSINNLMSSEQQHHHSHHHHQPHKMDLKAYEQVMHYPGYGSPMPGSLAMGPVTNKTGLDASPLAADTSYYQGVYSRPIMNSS
In short: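 HepG2 cells transiently transfected with multiple cis-regulated reporter transcription units, dosed for 24 h. Reporter mRNA measured by RT-PCR, 6-FAM labelling, HpaI digestion and capillary electrophoresis; bidirectional fitting against DMSO baseline.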

[14] = ATG_FoxO_CIS: Attagene CIS-FACTORIAL HepG2 Assay for human Forkhead box O (FoxO) (AID 2282943); settings: HepG2 Attagene cis-reporter, FoxO element, mRNA; actives raise or lower the signal
In short: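 24 h chemical exposure, HepG2 with transient cis-MRTU transfection. RNA extraction, oligo(dT) RT, reporter-specific PCR, primer-extension labelling, HpaI digestion, CE fragment analysis; bidirectional fit, DMSO baseline.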

[15] = ATG_GATA_CIS: Attagene CIS-FACTORIAL HepG2 Assay for human GATA Binding Protein (AID 2282944); settings: HepG2 GATA cis-element reporter, Attagene multiplex mRNA; actives raise or lower the signal
In short: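 HepG2 cells transiently transfected with multiplexed cis-element reporter units measure endogenous GATA activity; after 24 h compound exposure, reporter mRNA quantified by RT-PCR and capillary electrophoresis. Changes fitted in both directions vs DMSO.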

[16] = ATG_GLI_CIS: Attagene CIS-FACTORIAL HepG2 Assay for human Zinc Finger Protein GLI1 (AID 2282945); settings: HepG2, Attagene cis-factorial reporter mRNA, GLI element; actives raise or lower the signal
In short: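 HepG2 cells transiently transfected with cis-promoter multiplexed reporter units report endogenous transcription factor activity. After 24 h chemical exposure, reporter mRNA was quantified by RT-PCR, 6-FAM labelling, HpaI digestion and capillary electrophoresis, with bidirectional fitting against DMSO.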

[17] = target: Transcription factor E2F1 (Homo sapiens) (UniProt Q01094); assay: ATG_E2F_CIS: Attagene CIS-FACTORIAL HepG2 Assay for human E2F Transcription Factor 1 (AID 2282935); settings: HepG2 Attagene cis-reporter, E2F reporter RNA transcripts; actives raise or lower the signal
Transcription factor E2F1 (Homo sapiens), sequence (Q01094 whole entry, looked up): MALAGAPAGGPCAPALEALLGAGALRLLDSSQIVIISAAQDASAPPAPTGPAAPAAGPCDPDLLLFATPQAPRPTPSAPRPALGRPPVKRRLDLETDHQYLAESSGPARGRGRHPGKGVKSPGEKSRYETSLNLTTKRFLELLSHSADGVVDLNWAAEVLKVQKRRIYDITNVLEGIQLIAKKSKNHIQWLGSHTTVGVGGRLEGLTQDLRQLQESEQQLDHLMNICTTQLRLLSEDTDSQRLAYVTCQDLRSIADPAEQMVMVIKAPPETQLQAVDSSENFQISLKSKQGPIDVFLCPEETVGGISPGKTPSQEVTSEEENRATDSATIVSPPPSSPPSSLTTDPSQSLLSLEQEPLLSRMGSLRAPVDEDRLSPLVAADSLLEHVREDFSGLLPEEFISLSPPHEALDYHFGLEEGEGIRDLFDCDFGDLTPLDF
In short: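 In this cis-factorial format, endogenous factor activity drives transfected reporters in HepG2; transcripts collected at 24 h are quantified by fluorescence after RT-PCR and capillary separation.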

[18] = ATG_M_61_CIS: Attagene CIS-FACTORIAL HepG2 Assay for M61 Transcription Factor (Internal Marker) (AID 2282937); settings: HepG2 Attagene CIS-FACTORIAL M61 internal marker reporter; actives raise or lower the signal
In short: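 HepG2 cells transiently transfected with cis-element-driven multiple reporter transcription units, dosed for 24 h. Reporter mRNA measured by RT-PCR, 6-FAM primer-extension labelling, HpaI digestion and capillary electrophoresis; bidirectional fit versus DMSO baseline.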

[19] = ATG_DR4_LXR_CIS: Attagene CIS-FACTORIAL HepG2 Assay for human Liver X Receptor (LXR), DR4 submotif (AID 2282929); settings: HepG2 Attagene DR4 cis-reporter, mRNA transcription; actives raise or lower the signal
In short: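 HepG2 cells transiently transfected with cis-promoter-driven multiplexed reporter units (DR4 element) were dosed for 24 h. Reporter mRNA was quantified by RT-PCR, fluorescent primer extension, HpaI digestion and capillary electrophoresis; bidirectional fitting versus DMSO baseline.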

Measured: AC50

C=C1CC[C@H](O)C/C1=C/C=C1\CCC[C@]2(C)[C@@H]([C@H](C)/C=C/[C@H](C)C(C)C)CC[C@@H]12
active: [5] 30.3 µM | [8] 39.8 µM
not listed: [17] | [18] | [19]
inactive: all other assays above

OC[C@H]1O[C@@H]2O[C@H]3[C@H](O)[C@@H](O)[C@@H](O[C@H]4[C@H](O)[C@@H](O)[C@@H](O[C@H]5[C@H](O)[C@@H](O)[C@@H](O[C@H]6[C@H](O)[C@@H](O)[C@@H](O[C@H]7[C@H](O)[C@@H](O)[C@@H](O[C@H]8[C@H](O)[C@@H](O)[C@@H](O[C@H]9[C@H](O)[C@@H](O)[C@@H](O[C@H]1[C@H](O)[C@H]2O)O[C@@H]9CO)O[C@@H]8CO)O[C@@H]7CO)O[C@@H]6CO)O[C@@H]5CO)O[C@@H]4CO)O[C@@H]3CO
not listed: [7] | [19]
inactive: all other assays above

O=CCc1ccccc1
not listed: [19]
inactive: all other assays above

ON=C1CCCCC1
not listed: [7] | [14] | [19]
inactive: all other assays above

CC=Cc1ccc(OC)c(OC)c1
not listed: [8] | [19]
inactive: all other assays above

CCOC(=O)CC(C)O (stereo unspecified)
not listed: [7] | [19]
inactive: all other assays above

COc1ccc(CCO)cc1
not listed: [3]
inactive: all other assays above

O=C(O)c1cc(C(=O)O)cc([N+](=O)[O-])c1
not listed: [3] | [17]
inactive: all other assays above
